Data reported in PubChem BioAssay (EPA / NIEHS).
The source made the active and inactive calls. How the source made its calls: active means hit-call score of the fitted dose curve at least 0.9, where 1 is the maximum; inactive means score below 0.9.

Tests used:
[1] = read-out: Transforming growth factor beta 1 (TGFb1), TGFB1 (gene 7040); experiment: BSK_KF3CT_TGFb1: BioMAP Diversity Plus: KF3CT Assay for Transforming growth factor beta 1 (TGFb1) Biomarker Activity (AID 2283072); conditions: primary human keratinocytes with fibroblasts; actives raise or lower the signal
Summary of the method: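 TGF-b1 ELISA on a 24 h dosed co-culture of human keratinocytes and foreskin fibroblasts; cytotoxicity tracked in parallel cultures by SRB staining.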

[2] = read-out: C-C motif chemokine 2 (Homo sapiens) (UniProt P13500); experiment: BSK_KF3CT_MCP1: BioMAP Diversity Plus: KF3CT Assay for Monocyte Chemoattractant Protein 1 (MCP1/CCL2) Biomarker Activity (AID 2283073); conditions: primary human keratinocytes with fibroblasts; actives raise or lower the signal
Summary of the method: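 Biomarker MCP-1 is measured by ELISA in primary human keratinocytes co-cultured with foreskin fibroblasts, 24 h after chemical treatment; DMSO serves as the negative control and activity baseline.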

[3] = read-out: Matrix Metallopeptidase 9 (MMP9), MMP9 (gene 4318); experiment: BSK_KF3CT_MMP9: BioMAP Diversity Plus: KF3CT Assay for Matrix Metallopeptidase 9 (MMP9) Biomarker Activity (AID 2283074); conditions: primary human keratinocytes with fibroblasts; actives raise or lower the signal;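 on AC50: MMP9 protein level quantified by ELISA in the co-culture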
Summary of the method: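 MMP-9 quantified by ELISA after 24 h chemical treatment of primary human skin keratinocyte/fibroblast co-cultures; gain or loss fitted against DMSO, with parallel SRB staining (0.1% SRB, 560 nm) for overt cytotoxicity.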

[4] = read-out: urokinase plasminogen activator (uPA), PLAU (gene 5328); experiment: BSK_KF3CT_uPA: BioMAP Diversity Plus: KF3CT Assay for urokinase plasminogen activator (uPA) Biomarker Activity (AID 2283075); conditions: primary human keratinocytes with fibroblasts; actives raise or lower the signal
Summary of the method: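 ELISA read-out of uPA 24 h after dosing human skin keratinocytes co-cultured with foreskin fibroblasts. Signal change fitted both ways relative to DMSO; sulforhodamine B on parallel cultures marks overt cytotoxicity.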

[5] = read-out: CD40, CD40 (gene 958); experiment: BSK_LPS_CD40: BioMAP Diversity Plus: LPS Assay for CD40 Biomarker Activity (AID 2283076); conditions: primary human HUVEC with PBMC; actives raise or lower the signal
Summary of the method: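 Using a multiplexed primary human co-culture (umbilical vein endothelium plus PBMC), CD40 was read by ELISA 24 h after dosing, with cytotoxicity tracked by sulforhodamine B staining of parallel cultures and activity fitted bidirectionally versus DMSO.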

[6] = read-out: E-selectin (Homo sapiens) (UniProt P16581); experiment: BSK_LPS_Eselectin: BioMAP Diversity Plus: LPS Assay for Eselectin Biomarker Activity (AID 2283077); conditions: primary human HUVEC with PBMC; actives raise or lower the signal
Summary of the method: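 Dose chemical onto LPS-driven HUVEC/PBMC co-culture; after 24 h, run ELISA for E-selectin; fit up- and down-going responses relative to DMSO control.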

[7] = read-out: Interleukin-8 (IL8), CXCL8 (gene 3576); experiment: BSK_LPS_IL8: BioMAP Diversity Plus: LPS Assay for Interleukin-8 (IL8) Biomarker Activity (AID 2283078); conditions: primary human HUVEC with PBMC; actives raise or lower the signal
Summary of the method: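 In this LPS system, chemical-treated human umbilical vein endothelium/PBMC co-cultures were harvested at 24 h for IL-8 ELISA.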

[8] = BSK_LPS_SRB: Viability Assessment in the BioMAP Diversity Plus: LPS Assay (AID 2283079); conditions: primary human HUVEC with PBMC;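 further: total protein by sulforhodamine B absorbance as a cytotoxicity measure; measured one day after compound addition; fitted in both directions against DMSO so loss or gain of signal counts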
Summary of the method: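 Cytotoxicity endpoint in human endothelial–PBMC co-culture: 24 h exposure, then SRB (0.1%) staining, 560 nm read.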

[9] = read-out: Interleukin-1 alpha (IL1a), IL1A (gene 3552); experiment: BSK_LPS_IL1a: BioMAP Diversity Plus: LPS Assay for Interleukin-1 alpha (IL1a) Biomarker Activity (AID 2283080); conditions: primary human HUVEC with PBMC; actives raise or lower the signal
Summary of the method: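 Primary human HUVEC and PBMC co-culture stimulated with LPS is dosed and harvested at 24 h. Both increases and decreases in ELISA-measured IL-1a are scored relative to DMSO.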

[10] = read-out: Monocyte Chemoattractant Protein-1 (MCP1), CCL2 (gene 6347); experiment: BSK_LPS_MCP1: BioMAP Diversity Plus: LPS Assay for Monocyte Chemoattractant Protein-1 (MCP1) Biomarker Activity (AID 2283081); conditions: primary human HUVEC with PBMC; actives raise or lower the signal;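 on AC50: secreted MCP-1 protein quantified by ELISA in culture supernatant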
Summary of the method: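 Values derive from bidirectional fitting against DMSO of ELISA-measured MCP-1 in a human primary endothelial and mononuclear cell co-culture, 24 h after chemical addition under LPS activation.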

[11] = BSK_LPS_PGE2: BioMAP Diversity Plus: LPS Assay for Prostaglandin E2 (PGE2) Biomarker Activity (AID 2283082); conditions: primary human HUVEC with PBMC; actives raise or lower the signal;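 on AC50: secreted prostaglandin E2 measured by ELISA in LPS-stimulated co-culture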
Summary of the method: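 Primary human endothelial cells and blood mononuclear cells, co-cultured with LPS, receive test chemical; PGE2 ELISA follows at 24 h, with SRB-stained parallel cultures flagging cytotoxicity.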

[12] = read-out: Macrophage colony-stimulating factor (MCSF), CSF1 (gene 1435); experiment: BSK_LPS_MCSF: BioMAP Diversity Plus: LPS Assay for Macrophage colony-stimulating factor (MCSF) Biomarker Activity (AID 2283083); conditions: primary human HUVEC with PBMC; actives raise or lower the signal
Summary of the method: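 Bidirectional fit versus DMSO of ELISA-measured M-CSF in co-cultured human umbilical vein endothelial cells and PBMC, sampled 24 h after dosing.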

[13] = read-out: Tissue Factor, F3 (gene 2152); experiment: BSK_LPS_TissueFactor: BioMAP Diversity Plus: LPS Assay for Tissue Factor Biomarker Activity (AID 2283084); conditions: primary human HUVEC with PBMC; actives raise or lower the signal
Summary of the method: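 Read-out: CD142 ELISA, 24 h. System: LPS-driven human endothelial/PBMC co-culture. Analysis: up- or down-signal fitted against DMSO.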

[14] = read-out: Tumor necrosis factor (Homo sapiens) (UniProt P01375); experiment: BSK_LPS_TNFa: BioMAP Diversity Plus: LPS Assay for Tumour Necrosis Factor alpha (TNFa) Biomarker Activity (AID 2283085); conditions: primary human HUVEC with PBMC; actives raise or lower the signal;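 on AC50: TNFa protein level quantified by ELISA in the co-culture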
Summary of the method: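 ELISA-based TNFa endpoint in a human endothelial–PBMC co-culture sampled 24 h post-exposure. Curves were fitted in both directions using DMSO as baseline of activity.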

[15] = read-out: Vascular cell adhesion molecule 1 (VCAM1), VCAM1 (gene 7412); experiment: BSK_LPS_VCAM1: BioMAP Diversity Plus: LPS Assay for Vascular cell adhesion molecule 1 (VCAM1) Biomarker Activity (AID 2283086); conditions: primary human HUVEC with PBMC; actives raise or lower the signal
Summary of the method: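 Measured by ELISA: VCAM-1 in LPS-activated HUVEC/PBMC co-cultures 24 h after treatment. Values reflect bidirectional fitting with DMSO as baseline.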

[16] = read-out: CD38, CD38 (gene 952); experiment: BSK_SAg_CD38: BioMAP Diversity Plus: SAg Assay for CD38 Biomarker Activity (AID 2283087); conditions: primary human HUVEC with PBMC; actives raise or lower the signal
Summary of the method: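 Measures CD38 on a human endothelial/PBMC co-culture driven by SEB and TSST-1, 24 h after compound exposure, using ELISA with fluorescence detection; DMSO defines baseline for bidirectional curve fitting.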

[17] = read-out: CD40, CD40 (gene 958); experiment: BSK_SAg_CD40: BioMAP Diversity Plus: SAg Assay for CD40 Biomarker Activity (AID 2283088); conditions: primary human HUVEC with PBMC; actives raise or lower the signal
Summary of the method: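 Endpoint derived by fitting increases or decreases versus DMSO controls. CD40 is detected by fluorescence ELISA in a human vascular co-culture of endothelium and PBMC at 24 h.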

[18] = read-out: CD69, CD69 (gene 969); experiment: BSK_SAg_CD69: BioMAP Diversity Plus: SAg Assay for CD69 Biomarker Activity (AID 2283089); conditions: primary human HUVEC with PBMC; actives raise or lower the signal;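 further: cell surface CD69 protein quantified by ELISA with fluorescence detection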
Summary of the method: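 Endothelial/PBMC co-culture; chemical added; 24 h incubation; CD69 ELISA with fluorescence detection; bidirectional fit vs DMSO.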

[19] = read-out: Monocyte Chemoattractant Protein-1 (MCP1), CCL2 (gene 6347); experiment: BSK_SAg_MCP1: BioMAP Diversity Plus: SAg Assay for Monocyte Chemoattractant Protein-1 (MCP1) Biomarker Activity (AID 2283090); conditions: primary human HUVEC with PBMC; actives raise or lower the signal
Summary of the method: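 Values derive from bidirectional fitting of ELISA-measured MCP1 against DMSO controls. Readings were taken 24 h after dosing human vascular endothelial cells co-cultured with peripheral blood mononuclear cells under superantigen stimulation.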

[20] = read-out: TIMP metallopeptidase inhibitor 2 (TIMP2), TIMP2 (gene 7077); experiment: BSK_KF3CT_TIMP2: BioMAP Diversity Plus: KF3CT Assay for TIMP metallopeptidase inhibitor 2 (TIMP2) Biomarker Activity (AID 2283071); conditions: primary human keratinocytes with fibroblasts; actives raise or lower the signal
Summary of the method: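 Measurements come from ELISA detection of TIMP-2 at 24 hours in a dosed human keratinocyte and foreskin fibroblast co-culture. DMSO serves as negative control and baseline.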

Tumor necrosis factor (Homo sapiens), sequence (P01375 whole entry, looked up): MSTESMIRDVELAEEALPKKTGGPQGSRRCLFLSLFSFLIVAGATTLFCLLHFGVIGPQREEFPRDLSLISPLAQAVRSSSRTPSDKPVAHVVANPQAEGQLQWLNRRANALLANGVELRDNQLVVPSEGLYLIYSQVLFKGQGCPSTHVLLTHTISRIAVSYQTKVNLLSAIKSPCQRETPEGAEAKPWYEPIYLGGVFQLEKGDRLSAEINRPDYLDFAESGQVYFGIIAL
E-selectin (Homo sapiens), sequence (P16581 whole entry, looked up): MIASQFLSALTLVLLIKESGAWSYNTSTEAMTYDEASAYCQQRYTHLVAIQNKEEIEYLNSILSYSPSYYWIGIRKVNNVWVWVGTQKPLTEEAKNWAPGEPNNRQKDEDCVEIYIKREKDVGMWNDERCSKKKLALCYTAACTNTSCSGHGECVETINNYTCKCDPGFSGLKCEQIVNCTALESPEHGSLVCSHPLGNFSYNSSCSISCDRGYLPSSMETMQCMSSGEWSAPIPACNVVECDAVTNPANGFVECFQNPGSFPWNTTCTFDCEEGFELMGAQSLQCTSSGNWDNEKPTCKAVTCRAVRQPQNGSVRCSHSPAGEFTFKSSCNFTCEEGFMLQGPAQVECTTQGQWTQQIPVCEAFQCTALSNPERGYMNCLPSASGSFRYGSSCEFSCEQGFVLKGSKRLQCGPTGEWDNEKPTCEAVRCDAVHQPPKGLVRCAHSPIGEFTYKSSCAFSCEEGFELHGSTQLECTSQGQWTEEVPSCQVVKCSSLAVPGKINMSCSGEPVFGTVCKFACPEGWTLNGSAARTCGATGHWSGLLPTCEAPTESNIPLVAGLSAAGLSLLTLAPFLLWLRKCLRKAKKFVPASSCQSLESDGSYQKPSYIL

CC(C)=CC1C(C(=O)OCN2C(=O)C3=C(CCCC3)C2=O)C1(C)C (stereo not given)
outcome [1]: inactive
outcome [2]: inactive
AC50 [3]: 3.97 µM (active)
outcome [4]: inactive
AC50 [5]: 11.4 µM (active)
AC50 [6]: 35.1 µM (active)
AC50 [7]: 26.9 µM (active)
outcome [8]: inactive
outcome [9]: inactive
AC50 [10]: 9.93 µM (active)
AC50 [11]: 4.14 µM (active)
AC50 [12]: 34.3 µM (active)
outcome [13]: inactive
AC50 [14]: 31.7 µM (active)
AC50 [15]: 28.5 µM (active)
AC50 [16]: 32.2 µM (active)
AC50 [17]: 20.5 µM (active)
AC50 [18]: 20 µM (active)
AC50 [19]: 18.2 µM (active)

CCC(CC)Nc1c([N+](=O)[O-])cc(C)c(C)c1[N+](=O)[O-]
outcome [20]: inactive
outcome [1]: inactive
outcome [2]: inactive
AC50 [3]: 8.34 µM (active)
outcome [4]: inactive
AC50 [5]: 20 µM (active)
AC50 [6]: 16.8 µM (active)
AC50 [7]: 18 µM (active)
AC50 [8]: 20 µM (active)
AC50 [9]: 36.1 µM (active)
AC50 [10]: 20 µM (active)
outcome [11]: inactive
AC50 [12]: 18.9 µM (active)
outcome [13]: inactive
AC50 [14]: 26.4 µM (active)
AC50 [15]: 15 µM (active)
AC50 [17]: 20 µM (active)
AC50 [18]: 20 µM (active)
AC50 [19]: 29.1 µM (active)

COc1cc(OC)nc(Sc2cccc(Cl)c2C(=O)O)n1
outcome [20]: inactive
outcome [1]: inactive
outcome [2]: inactive
outcome [3]: inactive
outcome [4]: inactive
outcome [6]: inactive
outcome [7]: inactive
outcome [8]: inactive
outcome [9]: inactive
outcome [10]: inactive
outcome [11]: inactive
outcome [12]: inactive
outcome [13]: inactive
outcome [14]: inactive
outcome [15]: inactive
outcome [17]: inactive
outcome [19]: inactive

COP(=O)(OC)OC(Br)C(Cl)(Cl)Br (stereo not given)
AC50 [20]: 31.3 µM (active)
AC50 [1]: 32.3 µM (active)
AC50 [2]: 31.1 µM (active)
AC50 [3]: 30.4 µM (active)
AC50 [4]: 36.9 µM (active)
AC50 [5]: 19.4 µM (active)
AC50 [6]: 32.3 µM (active)
AC50 [7]: 30.8 µM (active)
AC50 [8]: 26 µM (active)
AC50 [9]: 32.3 µM (active)
AC50 [10]: 36.5 µM (active)
outcome [11]: inactive
AC50 [12]: 28.5 µM (active)
AC50 [13]: 15.2 µM (active)
AC50 [14]: 28.9 µM (active)
AC50 [15]: 26.4 µM (active)
AC50 [16]: 31.5 µM (active)
AC50 [17]: 30.2 µM (active)

CCCSP(=O)(OCC)Oc1ccc(Br)cc1Cl (stereo not given)
outcome [20]: inactive
outcome [1]: inactive
outcome [2]: inactive
outcome [3]: inactive
outcome [4]: inactive
outcome [5]: inactive
outcome [6]: inactive
AC50 [7]: 30.2 µM (active)
outcome [8]: inactive
outcome [9]: inactive
outcome [10]: inactive
outcome [11]: inactive
outcome [12]: inactive
outcome [13]: inactive
AC50 [14]: 35.3 µM (active)
AC50 [16]: 30.5 µM (active)
AC50 [17]: 31.9 µM (active)
AC50 [18]: 27.8 µM (active)

Cc1cc(C2CC2)nc(Nc2ccccc2)n1
outcome [20]: inactive
outcome [1]: inactive
outcome [2]: inactive
outcome [3]: inactive
outcome [4]: inactive
AC50 [5]: 14.8 µM (active)
outcome [6]: inactive
outcome [7]: inactive
AC50 [8]: 24.7 µM (active)
outcome [9]: inactive
outcome [10]: inactive
AC50 [11]: 7.61 µM (active)
AC50 [12]: 20.3 µM (active)
outcome [13]: inactive
outcome [14]: inactive
AC50 [15]: 15.7 µM (active)
AC50 [17]: 16.2 µM (active)
AC50 [18]: 28.2 µM (active)
outcome [19]: inactive
